# Source: PubChem BioAssay (National Center for Advancing Translational Sciences (NCATS))
# Only some compounds are listed: those with a hit (about 6.8% of all), similar ones and a draw of the others.
# KB-V1 MDR tox = qHTS assay for MDR1-selective chemotherapeutics: Primary screen using the drug-selected MDR subline cells KB-V1; 400,000 compounds, 3.4% hits; KB-V1 MDR cells viability, CellTiter-Glo, 72 h; Potency, µM (series often up to 46.1 µM), most hits filed as cytotoxic; also: % is scaled to controls: 0 for no effect and ±100 for the full control effect; nearly all actives have a fitted effect of over 60% in size
#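 Readout: CellTiter-Glo luminescence, 10 min after addition. Cells: KB-V1 MDR subline, 72 h at 37 degrees C with compound. Analysis: corrected, normalized data fitted to concentration-effect curves.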
# MCF10A rerep = A quantitative high throughput screen for small molecules that induce DNA re-replication in MCF 10a normal breast cells; MCF 10A DNA re-replication, Hoechst nuclear intensity, 48 h; 350,000 compounds, 2.9% hits; Potency, µM (top dose mostly 46.1 µM), inactives show at the highest dose activity, positive = re-replication, actives largely listed as activators; AID 624296, 2012; also: % of control where 0% means no effect; nearly all actives have a fitted effect of over 50% in size
# KB-3-1 tox = qHTS assay for MDR1-selective chemotherapeutics: Primary screen using the parental adenocarcinoma cell KB-3-1. AID 1347075, 2019. KB-3-1 viability, CellTiter-Glo ATP luminescence, 72 h. 400,000 compounds, 1.4% hits. Potency, µM (titrated, usually from 46.1 µM), actives largely listed as cytotoxic; also: % is scaled to controls: 0 for no effect and ±100 for the full control effect; nearly all actives have a fitted effect of over 60% in size
#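 Multi-concentration cytotoxicity screen in KB-3-1 cells grown in DMEM lacking phenol red with 10% FBS. After 72 h at 37 °C with compound, ATP-dependent luminescence was recorded.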
# TSG101-PTAP inh = qHTS Assay for Iinhibitors of HIV-1 Budding by Blocking the Interaction of PTAP/TSG101 | Fluorescence polarization, FITC-PTAP peptide / Tsg101 binding | Potency, µM (series often up to 115 µM), for the others: top-dose activity change, negative = inhibition, most hits filed as inhibitors | 340,000 tested, under 10 active | AID 493005, 2010; active = well fitted inhibition curve with a large enough effect in the main read-out, with a control signal flat, not every such curve was filed as active; inconclusive = small, poorly fitted or top-dose-only effect, or effect the other way, or a change in a side signal; inactive = no such curve, though single readings can be large or run the other way; also: % of control where 0% means no effect
# Target sequence (Q99816 whole entry, looked up): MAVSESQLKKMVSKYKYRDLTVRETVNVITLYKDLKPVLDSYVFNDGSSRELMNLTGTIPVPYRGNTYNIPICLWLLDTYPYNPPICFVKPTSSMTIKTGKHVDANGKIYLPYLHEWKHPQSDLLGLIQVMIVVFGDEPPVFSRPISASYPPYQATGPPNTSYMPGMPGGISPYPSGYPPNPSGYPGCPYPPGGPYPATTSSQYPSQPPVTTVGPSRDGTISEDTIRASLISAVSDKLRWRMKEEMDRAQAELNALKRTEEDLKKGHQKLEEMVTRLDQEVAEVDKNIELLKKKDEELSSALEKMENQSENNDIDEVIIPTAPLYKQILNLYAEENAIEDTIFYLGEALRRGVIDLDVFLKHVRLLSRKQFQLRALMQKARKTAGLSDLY
#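 Fluorescence anisotropy tracks displacement of a FITC-tagged PTAP peptide (50 nM) from the Tsg101 binding domain (10 uM), following a 20 min room-temperature incubation at pH 7.5.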
# PINK1 modulator = A Quantitative High throughput Screen to Identify Chemical Modulators of PINK1 Expression | PINK1 immunofluorescence, high-content cytometry, 24 h | Potency, µM (series often up to 76.6 µM), for the others: at the highest dose activation (PINK1 increase), most hits filed as activators | 410,000 compounds, 0.2% hits; active = well fitted activation curve with a large enough effect; inconclusive = small, poorly fitted or top-dose-only effect; cell line not stated here; also: % of control where 0% means no effect; nearly all actives have a fitted effect of over 65% in size
#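 Compound titrations (5 concentrations, 24 h) on a stable cell line; DMSO and CCCP controls. Endpoint: fixed-cell PINK1 immunofluorescence with mitochondrial, cell and nuclear markers, scanned by microplate cytometer.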
# SW480 rerep = A quantitative high throughput screen for small molecules that induce DNA re-replication in SW480 colon adenocarcinoma cells; SW480 DNA re-replication, Hoechst DNA content imaging, 48 h; Potency, µM (top dose mostly 46.1 µM), inactives show at the top dose re-replication activation, actives largely listed as activators; 340,000 compounds, 1.8% hits; AID 624297, 2012; also: % of control where 0% means no effect; nearly all actives have a fitted effect of over 55% in size
#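 First, 250 cells per well were seeded. Next, compound or vehicle (23 nL) was pinned in, plates sat 48 hr at 37 C. Finally Hoechst was added for 40 min before fluorescence scanning.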
# Starred values were filed as active, the others as inactive; i = inactive; ? = inconclusive; / = no result given; [ ] = another dose, or the depositor's remark. Unless noted, calls follow the shape of the dose curve; as a rule, active = well fitted curve in the direction sought with a large enough effect; inconclusive = small, poorly fitted or top-dose-only effect, or another doubt; inactive = no such curve, though single readings can be large; an effect the other way counts as inactive or inconclusive. Potency is read from the fitted curve at half-maximal effect.
SMILES,KB-V1 MDR tox,MCF10A rerep,KB-3-1 tox,TSG101-PTAP inh,PINK1 modulator,SW480 rerep
Cc1ccc(-c2ccccc2NC(=O)CS(=O)CC(=O)Nc2ccc(C)c(Cl)c2)o1 (centres undefined),i,25.9µM*,i,1.4%,9.2%,?
CCc1nnc(NC(=O)CSc2nc(C)c3c(c2C#N)CCCC3)s1,?,?,?,-5.9%,19.6%[38.3 µM],?
CCOCCc1nn2c(=O)cc(COC(=O)C(CC)c3ccccc3)nc2s1 (centres undefined),i,/,i,/,-1.2%,/
CCOc1cc(/C=C/C(=O)Nc2ccc(C(=O)NCCN(CC)CC)cc2)ccc1OCC(C)C,i,?,18.4µM*,-3.9%,-3.0%,-84.3%
NNC(=O)c1c(O)c2cccc3c2n(c1=O)CCC3,?,20.6µM*,i,0.1%,8.3%,-5.2%
CC(C)CN(CC(C)C)C(=O)c1cccc(S(=O)(=O)N2CCc3ccccc32)c1,10.3µM*,?,?,-0.8%,16.5%,15.2%
O=C(O)c1ccc(CSc2nnc(-c3ccc(Cl)cc3)o2)cc1,?,1.5%,i,-2.6%,0.3%,19.7%
CCCOc1ccc(C2C(=O)N(C3CCCCCC3)CC(=O)N2Cc2ccccc2OC)cc1OC (centres undefined),/,/,/,/,2.2%,/
COc1ccc(S(=O)(=O)N2CCN(C3Cc4ccccc4C3)CC2)cc1,20.6µM*,-8.4%,i,-6.4%,1.2%,-32.4%
O=C1c2ccccc2NC(c2cccc(F)c2)N1Cc1ccccc1 (centres undefined),i,20.6µM*,i,-5.1%,23.3%,?
Cc1ccc(/C=C/C(=O)c2c(C)cc(C)[nH]c2=O)cc1,?,?,?,-5.2%,0.6%[38.3 µM],?
Cc1nn(C)c2c1c(-c1ccccc1)cc(=O)n2Cc1ccccc1Cl,i,/,i,/,3.9%,/
O=C(COc1ccc(S(=O)(=O)N2CCCCC2)cc1)NCc1ccncc1,?,1.2%,i,-3.0%,-0.4%,13.0%
COc1ccccc1CNc1ncnc2c1nnn2C,/,/,/,/,21.9%,/
COCCn1c(=O)cnc2cnc(N(C)C)nc21,/,/,/,/,-0.1%,/
COc1ccc(NC(=O)Cc2coc3ccc4ccccc4c23)cc1S(=O)(=O)N1CCOCC1,i,?,i,0.4%,-0.2%,?
O=C(CSc1nc2c([nH]c3ccccc32)c(=O)n1-c1ccc(F)cc1)NCc1ccc(F)cc1,i,/,i,/,4.4%,/
CCSC1=C(C#N)C(c2ccc(Cl)cc2)C2=C(CCCC2=O)N1 (centres undefined),i,?,i,-4.7%,-1.7%,17.4%
O=c1[nH]ncc(N/N=C\c2ccncc2)c1Cl,20.6µM*,15.0%,i,-3.3%,-1.2%,4.1%
COc1ccc(C(=O)Nc2nc(-c3nnn(-c4cc(OC)ccc4OC)c3C)ns2)cc1,i,/,i,/,8.8%,/
CCOc1ccc(-c2cccc(NS(=O)(=O)c3c(C)cc(C)cc3C)c2)nn1,?,/,i,/,4.7%,/
O=C(Nc1ccc2c(c1)OCCO2)c1cccc(S(=O)(=O)N2CCCCC2)c1,16.4µM*,?,i,/,7.7%[38.3 µM],-0.2%
COc1ccc(NC(=O)NCCCCc2ccccc2)cc1,i,-57.4%,i,1.3%,-0.9%,0.1%
COc1ccc(C(=O)CSc2nnc(CCc3ccccc3)n2-c2ccccc2)cc1,9.2µM*,7.31µM*,i,/,-2.7%[38.3 µM],17.3%
Cc1cccc(NC(=O)c2ccc(Cn3cc(C(F)(F)F)ccc3=O)cc2)c1,16.4µM*,22.4%,i,-8.4%,2.2%,-1.9%
SMILES,KB-V1 MDR tox,MCF10A rerep,KB-3-1 tox,TSG101-PTAP inh,PINK1 modulator,SW480 rerep
CC(C)(C)SCCNC(=O)CN(c1ccc(F)c(Cl)c1)S(C)(=O)=O,18.4µM*,-1.8%,i,1.9%,-4.0%[38.3 µM],-1.0%
CCOC(=O)CSC1=C(C#N)C(c2ccccc2C)C2=C(CCCC2=O)N1 (centres undefined),i,?,i,-4.9%,1.1%,16.5%
COc1cccc(C(=O)Nc2c3c(nc4c2CCC4)CCCC3)c1,14.6µM*,7.6%,i,-1.1%,0.3%,0.8%
COc1ccc(Cn2c(SCc3ccc(C(=O)NC4CCCCC4)cc3)nc3cccnc32)cc1,?,/,i,/,8.1%,/
COc1cc(C2C(C(C)=O)=C(O)C(=O)N2c2ccc(Br)cn2)ccc1O (centres undefined),i,3.4%,i,-4.3%,1.4%,-14.3%
COc1ccc(/C=C/c2ccc3cccc(O)c3n2)c(OC)c1OC,i,1.64µM*,i,-5.3%,6.1%,?
COc1ccc(-c2nc3ccccc3s2)cc1NC(=O)c1cc2ccccc2o1,i,/,i,/,3.0%,/
O=C(CSc1nc(C2CCCCC2)n(-c2ccccc2)n1)NCCN1C(=O)CSC1=O,i,2.5%,i,-2.5%,-0.2%,-8.7%
CCCCCN1C=CC(=C2C(=O)c3ccccc3C2=O)C=C1,9.2µM*,7.4%,i,-3.6%,-0.6%,7.8%
Cc1ccc(C(=O)NC(=C(Cl)Cl)S(=O)(=O)c2ccccc2)cc1,16.4µM*,20.6µM*,i,0.1%,?,-4.1%
CCOC(=O)c1c(NC(=O)CN2C(=O)NC3(CCCCC3)C2=O)sc(C)c1-c1ccc(C)cc1,20.6µM*,?,?,0.4%,10.6%,/
CCCN(CCC)c1nc(NC2CCN(C(=O)OCC)CC2)nc(OC)n1,16.4µM*,15.4%,?,-3.6%,-3.1%,16.7%
Cc1ccc(C(=O)NC(=S)Nc2cc(C(F)(F)F)ccc2Cl)cc1,i,9.2µM*,i,-1.9%,2.6%,?
O=C(NNc1nc(-c2ccc(Br)cc2)cs1)c1ccco1,i,2.59µM*,?,-6.9%,5.3%,?
CCc1ccc(CNCc2c(C(=O)O)n(Cc3ccc(C)cc3)c3cc(C)ccc23)cc1,i,/,18.4µM*,/,1.6%,/
CCOc1ccc(C(NC(=O)c2ccco2)c2ccc(OC)c(OC)c2)cc1 (centres undefined),?,3.66µM*,i,-8.6%,-0.2%[38.3 µM],?
CCC(C(=O)N1CCN(c2cc(Cl)ccc2C)CC1)n1nc(C)n2c(cc3occc32)c1=O (centres undefined),10.3µM*,/,10.3µM*,/,1.3%,/
CC(C)(C)C1C=C(Sc2ccccc2)C(=O)O1 (centres undefined),i,10.5%,i,-3.6%,15.8µM*,?
